Results filed as inconclusive are left out. Calls of active or inactive are those of the source. Calls come from the whole dose curve; as a rule, active = well fitted curve in the direction sought with a large enough effect; inconclusive = small, poorly fitted or top-dose-only effect, or another doubt; inactive = no such curve, though single readings can be large; an effect the other way counts as inactive or inconclusive.

In PubChem BioAssay (NCATS) one finds Potency and outcome data, which are given here for two molecules.

Assay [1] in a line: SDT Cancer Cell Toxicity qHTS against the NCATS CANVASS Library (AID 1347365). Note: nearly all actives have a fitted effect of over 60% in size. Note: potency is the fitted concentration of half-maximal effect. The note with it: SDT dog glioma viability, ATP luminescence, 72 h; series mostly up to 91.4 µM. From the text:
(§1) Natural products and their derivatives continue to be wellsprings of nascent therapeutic potential. However, many laboratories have limited resources for biological evaluation, leaving their previously isolated or synthesized compounds largely or completely untested. To address this issue, the Canvass library of natural products was assembled (https://tripod.nih.gov/canvass), in collaboration with academic and industry researchers, for quantitative high-throughput screening (qHTS) across a diverse set of cell-based and biochemical assays. […] The library was formatted into 1536-well plates and evaluated in 50 qHTS (in an 11-pnt concentration series) bioassays with broad scope of disease-relevant mechanisms. The resulting data set from 50 different assays was then systematically analyzed to identify overall trends and specific natural products with interesting biological activities. […] This assay uses ATP (luminescence) content to measure the cytotoxiciy of compounds on SDT dog glioma cancer cell line. […]
Cancer Cell Toxicity qHTS protocol: for cell lines G06, J3T, and SDT. […] Luminescence signal was acquired via the ViewLux plate reader (PerkinElmer) using a clear emission filter, 2 sec exposure, and 1x binning settings.

Assay [2] can be described thus: KB-3-1 Cancer Cell Toxicity qHTS against the NCATS CANVASS Library (AID 1347366). Note: nearly all actives have a fitted effect of over 75% in size. The note with it: KB-3-1 viability, CellTiter-Glo luminescence, 72 h; series mostly up to 91.4 µM. The method in brief: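 Seed KB-3-1 cells at 500/well in DMEM with 10% FBS, add compounds, incubate 72 hr at 37C and 5% CO2, then add CellTiter-Glo and read luminescence after 10 minutes.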

Assay [3] can be described thus: qHTS for ATAD5 Agonist screened against the NCATS CANVASS Library (AID 1347367).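 Note: luciferase reporter driven by ATAD5 which rises upon DNA damage.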 The settings on record: HEK293T ATAD5-luciferase reporter, luminescence, 16 h; series mostly up to 91.4 µM. Put shortly: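 Step one plated reporter cells and let them acclimate 5hr. Step two pinned compounds with MMS as positive and 0.46% DMSO as negative control. After 16hr incubation, fluorescence viability then luminescence were read.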

Assay [4] in a line: G06 Cancer Cell Toxicity qHTS against the NCATS CANVASS Library (AID 1347368). Note: nearly all actives have a fitted effect of over 60% in size. The note with it: G06 dog glioma cells, viability ATP luminescence, 72 h; series mostly up to 91.4 µM. The method in brief: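 G06 dog glioma cells, 500 per well, exposed 72 hr at 37C, 5% CO2 to compounds in an 11-point series. Cytotoxicity read as ATP content by CellTiterGlo luminescence.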
Assay [5] can be described thus: MCF7 Cancer Cell Toxicity qHTS against the NCATS CANVASS Library (AID 1347369). The settings on record: MCF7 viability, ATP luminescence (CellTiter-Glo), 72 h; series mostly up to 46 µM. The method in brief:
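Cytotoxicity is measured by ATP content: MCF7 cells at 500 per well receive an 11-point compound series and, after 72 hr at 37C, are lysed with CellTiterGlo for luminescence.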

The nature of assay [6]: qHTS for ATAD5 Antagonist screened against the NCATS CANVASS Library (AID 1347370).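 Note: HEK293T cells carrying an ATAD5 luciferase reporter co-treated with 10 µM 5-fluorouridine; nearly all actives have a fitted effect of over 65% in size.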 The settings on record: HEK293T-ATAD5-luc, 5-FUrd stimulated, luminescence, 16 h; series mostly up to 91.4 µM.
Source text: as §1, with “Luminescence intensity is proportional” for “This assay uses ATP (luminescence) content”, “ATAD5 expression.” for “measure the cytotoxiciy of compounds on SDT dog glioma cancer cell line.”
ATAD5 Agonist assay protocol: 1. […] A first readout of fluorescence signal was acquired via the ViewLux (PerkinElmer) plate reader using filter sets for AFC (380-400nmEx/505Em) and 1 second exposure setting. […] 8.#A second readout of luminescence signal was acquired via the ViewLux plate reader using a clear emission filter, 10 second exposure setting.

Assay [7] is described as follows: J3T Cancer Cell Toxicity qHTS against the NCATS CANVASS Library (AID 1347371). The note with it: J3T dog glioma viability, ATP luminescence, 72 h; series mostly up to 46.1 µM. Put shortly: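 J3T dog glioma cells, 500 per well, treated 72 h at 37C with compounds (11-point qHTS); viability from ATP content by CellTiterGlo luminescence; bortezomib titration as control.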

Assay [8] has as its target Nuclear receptor subfamily 1 group I member 3 (Homo sapiens) (UniProt Q14994). In words: qHTS for Constitutive Androstane Receptor (CAR) Antagonist screened against the NCATS CANVASS Library (AID 1347372).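 Note: cells stimulated with 50 nM CITCO agonist so inhibition reflects antagonism.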 The settings on record: HepG2-hCAR-CYP2B6 luciferase, CITCO-stimulated antagonist mode; series mostly up to 91.4 µM. Put shortly: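 HepG2 cells stably carrying hCAR and a CYP2B6-2.2kb luciferase reporter were exposed to compounds plus 50 nM CITCO for 24hr at 37C. CAR activity was read by ONE-Glo luminescence, with viability measured first by CellTiter-Fluor.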

Assay [9] shares this target. In words: qHTS for Constitutive Androstane Receptor (CAR) Agonist screened against the NCATS CANVASS Library (AID 1347373).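 Note: every well also contained 1.5 µM PK11195 alongside the test compound.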 The note with it: HepG2-hCAR-CYP2B6 luciferase reporter, ONE-Glo luminescence; series mostly up to 91.4 µM. From the text:
Natural products and their derivatives continue to be wellsprings of nascent therapeutic potential. However, many laboratories have limited resources for biological evaluation, leaving their previously isolated or synthesized compounds largely or completely untested. To address this issue, the Canvass library of natural products was assembled (https://tripod.nih.gov/canvass), in collaboration with academic and industry researchers, for quantitative high-throughput screening (qHTS) across a diverse set of cell-based and biochemical assays. […] The library was formatted into 1536-well plates and evaluated in 50 qHTS (in an 11-pnt concentration series) bioassays with broad scope of disease-relevant mechanisms. The resulting data set from 50 different assays was then systematically analyzed to identify overall trends and specific natural products with interesting biological activities. […]
Material: A double-stable (hCAR and CYP2B6-2.2kb) transfected cell line, derived from human hepatoma (HepG2) cells, was utilized for the duration of the quantitative high-throughput screens. […] A first readout of fluorescence signal was acquired via the ViewLux (PerkinElmer) plate reader using a FITC dichroic mirror, excitation 405/10 nm filter, and emission 540/25 nm filter; and using 65 light energy, 1 second exposure, and 2x binning settings. […]

Assay [10] is described as follows: 10-beta competent E. coli microbial cell viability qHTS against the NCATS CANVASS Library (AID 1347376). The settings on record: E. coli 10-beta viability, BacTiter-Glo ATP luminescence, overnight; series mostly up to 91.4 µM. Put shortly: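 10-beta competent E. coli (0.2 OD) were exposed overnight at 37C to compounds in an 11-point series. Viability was read as ATP-dependent BacTiter-Glo luminescence after 20 min at room temperature.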

Sequence of Nuclear receptor subfamily 1 group I member 3 (Homo sapiens) (Q14994 whole entry, looked up): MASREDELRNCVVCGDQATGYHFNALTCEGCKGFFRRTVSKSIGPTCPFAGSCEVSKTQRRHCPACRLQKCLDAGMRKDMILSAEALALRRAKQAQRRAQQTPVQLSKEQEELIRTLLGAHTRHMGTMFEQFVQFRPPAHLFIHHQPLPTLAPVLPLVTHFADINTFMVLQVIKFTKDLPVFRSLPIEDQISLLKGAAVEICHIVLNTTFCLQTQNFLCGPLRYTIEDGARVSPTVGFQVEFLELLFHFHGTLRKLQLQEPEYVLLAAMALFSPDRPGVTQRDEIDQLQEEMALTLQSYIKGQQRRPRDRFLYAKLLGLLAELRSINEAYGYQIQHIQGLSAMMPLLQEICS

Consider `O=C(O)Cc1c[nH]c2ccc(O)cc12`, for which, in assay [1], the Potency entry was “inactive”. Besides, the call in assay [2], in assay [3], in assay [4], in assay [5], in assay [6] and in [7] was inactive. Further, the molecule was classed as inactive in assay [8], in assay [9] and in [10].

As for `CC(=O)NCCc1c[nH]c2ccc(O)cc12`, in assay [1], the Potency was 1480 nM (active). Also, the molecule was classed as inactive in [2], in assay [3], in [5], in assay [6], in assay [7] and in assay [8]. In addition, the outcome in assay [9] and in [10] was inactive.
